From PubChem BioAssay
The source made the active and inactive calls. Unless noted, how the calls were made is not given here.

Assays:
[1] = compounds binding Alexa647 anti-His antibody – biochemical, small-molecule microarray, 635 nm fluorescence, artefact control for SMM control protein annotation, primary screen (AID 1128); conditions: higher = more signal;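 further: score merges feature fluorescence with signal-to-noise for each printed compound spot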
[2] = tested on: Human papillomavirus type 1a E7 protein (residues 1-88); experiment: HPV1a E7 small-molecule binders, primary screen, biochemical, small-molecule microarray, residues 1-88, 635 nm (AID 1129); conditions: small-molecule microarray binding, fluorescence 635 nm; higher = more signal
[3] = biological target: Focal adhesion kinase 1 (Homo sapiens) (UniProt Q05397); experiment: PTK2 protein binding on printed compound slides – biochemical, small-molecule microarray, 635/667 nm fluorescence, BSA, DTT, primary screen (AID 1130); conditions: 635 nm fluorescence, higher = more signal;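 further: composite of spot emission at 667 nm and signal to noise over triplicate slides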
Focal adhesion kinase 1 (Homo sapiens), sequence (Q05397 whole entry, looked up): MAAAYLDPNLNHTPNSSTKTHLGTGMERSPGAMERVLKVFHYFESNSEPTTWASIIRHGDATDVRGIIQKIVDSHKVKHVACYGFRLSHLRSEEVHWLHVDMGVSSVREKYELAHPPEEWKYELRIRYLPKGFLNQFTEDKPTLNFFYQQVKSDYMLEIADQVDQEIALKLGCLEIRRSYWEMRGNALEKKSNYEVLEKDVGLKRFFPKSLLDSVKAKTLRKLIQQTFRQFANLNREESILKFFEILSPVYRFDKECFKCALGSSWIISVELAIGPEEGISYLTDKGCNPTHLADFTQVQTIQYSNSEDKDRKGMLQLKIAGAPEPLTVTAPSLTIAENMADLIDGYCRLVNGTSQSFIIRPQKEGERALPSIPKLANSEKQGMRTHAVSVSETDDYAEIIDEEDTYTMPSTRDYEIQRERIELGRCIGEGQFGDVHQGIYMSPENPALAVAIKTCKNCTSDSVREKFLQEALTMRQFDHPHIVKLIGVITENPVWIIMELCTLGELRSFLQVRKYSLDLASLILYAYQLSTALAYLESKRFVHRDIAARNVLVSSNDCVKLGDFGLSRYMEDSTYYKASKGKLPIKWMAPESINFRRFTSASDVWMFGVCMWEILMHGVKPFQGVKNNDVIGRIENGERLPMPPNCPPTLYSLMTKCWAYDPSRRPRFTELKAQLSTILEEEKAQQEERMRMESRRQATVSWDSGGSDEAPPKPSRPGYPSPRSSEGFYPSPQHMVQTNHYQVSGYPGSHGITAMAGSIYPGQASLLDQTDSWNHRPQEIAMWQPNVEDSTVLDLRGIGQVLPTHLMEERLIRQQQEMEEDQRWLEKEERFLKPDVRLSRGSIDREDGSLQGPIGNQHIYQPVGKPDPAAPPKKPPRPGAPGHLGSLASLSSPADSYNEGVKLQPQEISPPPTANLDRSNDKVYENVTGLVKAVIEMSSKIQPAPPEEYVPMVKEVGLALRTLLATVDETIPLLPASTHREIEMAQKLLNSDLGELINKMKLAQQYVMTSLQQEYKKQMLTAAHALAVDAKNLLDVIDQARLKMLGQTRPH

[4] = tested on: Fibrinogen (Alexa647-labelled); experiment: Alexa647-fibrinogen binding to printed small molecules – biochemical, small-molecule microarray, 635/667 nm fluorescence, artefact control for SMM control-protein annotation, profiling panel (AID 1131); conditions: fibrinogen-A647 binding fluorescence, higher = more signal;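 further: z-score merges 667 nm fluorescence with per-spot signal-to-noise over triplicate slides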
[5] = biological target: Follistatin (Homo sapiens) (UniProt P19883); experiment: FST protein binding to printed compounds – biochemical, small-molecule microarray, 635/667 nm fluorescence, primary screen (AID 1132); conditions: 635 nm fluorescence, higher = more signal
Follistatin (Homo sapiens), sequence (P19883 whole entry, looked up): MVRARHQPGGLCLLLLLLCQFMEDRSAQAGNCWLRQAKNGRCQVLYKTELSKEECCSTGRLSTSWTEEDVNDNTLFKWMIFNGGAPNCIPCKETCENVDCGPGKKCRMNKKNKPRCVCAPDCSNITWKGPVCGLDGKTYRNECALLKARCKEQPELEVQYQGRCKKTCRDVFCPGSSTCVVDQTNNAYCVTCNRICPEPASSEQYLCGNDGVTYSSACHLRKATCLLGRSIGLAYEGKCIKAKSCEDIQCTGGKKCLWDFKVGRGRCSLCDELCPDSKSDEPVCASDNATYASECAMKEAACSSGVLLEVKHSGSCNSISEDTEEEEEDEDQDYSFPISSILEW

[6] = biological target: Fibroblast growth factor 2 (Homo sapiens) (UniProt P09038); experiment: basic fibroblast growth factor binding to printed compounds – biochemical, small-molecule microarray, 635/667 nm fluorescence, primary screen (AID 1133); conditions: FGF2, fluorescence 635/667, higher = more signal
Fibroblast growth factor 2 (Homo sapiens), sequence (P09038 whole entry, looked up): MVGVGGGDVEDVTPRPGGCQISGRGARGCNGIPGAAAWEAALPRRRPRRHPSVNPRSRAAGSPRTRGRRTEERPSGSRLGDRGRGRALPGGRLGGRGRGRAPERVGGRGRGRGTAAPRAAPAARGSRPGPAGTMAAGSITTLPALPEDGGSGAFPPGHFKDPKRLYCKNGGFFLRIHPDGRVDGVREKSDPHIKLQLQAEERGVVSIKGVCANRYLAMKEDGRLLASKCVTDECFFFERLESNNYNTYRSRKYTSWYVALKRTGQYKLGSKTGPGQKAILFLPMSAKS

[7] = JC-1 mitochondrial potential readout, lung cancer cells – cell-based, A549, JC-1 fluorescence, basal, 24 h, 100 nL, profiling panel (AID 1138); conditions: higher = more signal;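 further: A549 lung adenocarcinoma cells under basal conditions with no added stimulus; test concentration not given here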
Lefty1 = Lefty1 protein binding to printed compounds – biochemical, small-molecule microarray, 635/667 nm fluorescence, primary screen (AID 1139); conditions: fluorescence 635/667, higher = more signal
[8] = tested on: wheat germ agglutinin (Triticum aestivum), Alexa647-labelled; experiment: Alexa647-WGA lectin binding to printed small molecules – biochemical, small-molecule microarray, 635/667 nm fluorescence, artefact control for SMM control-protein annotation, profiling panel (AID 1140); conditions: WGA-A647 binding, 635 nm fluorescence, higher = more signal;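 further: score merges 667 nm feature emission with signal to noise over triplicate slides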
[9] = biological target: Luciferin 4-monooxygenase (Photinus pyralis) (UniProt P08659); experiment: inhibition of purified Photinus pyralis luciferase – biochemical, luminescence, purified enzyme, 2006 set, primary screen (AID 1141); conditions: purified firefly luciferase, SteadyGlo luminescence, 30 min; higher = more signal, called active from +8 up or from −8 down;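 further: cell-free assay with purified firefly luciferase at 100 ng per well in PBS; test concentration not given here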
Luciferin 4-monooxygenase (Photinus pyralis), sequence (P08659 whole entry, looked up): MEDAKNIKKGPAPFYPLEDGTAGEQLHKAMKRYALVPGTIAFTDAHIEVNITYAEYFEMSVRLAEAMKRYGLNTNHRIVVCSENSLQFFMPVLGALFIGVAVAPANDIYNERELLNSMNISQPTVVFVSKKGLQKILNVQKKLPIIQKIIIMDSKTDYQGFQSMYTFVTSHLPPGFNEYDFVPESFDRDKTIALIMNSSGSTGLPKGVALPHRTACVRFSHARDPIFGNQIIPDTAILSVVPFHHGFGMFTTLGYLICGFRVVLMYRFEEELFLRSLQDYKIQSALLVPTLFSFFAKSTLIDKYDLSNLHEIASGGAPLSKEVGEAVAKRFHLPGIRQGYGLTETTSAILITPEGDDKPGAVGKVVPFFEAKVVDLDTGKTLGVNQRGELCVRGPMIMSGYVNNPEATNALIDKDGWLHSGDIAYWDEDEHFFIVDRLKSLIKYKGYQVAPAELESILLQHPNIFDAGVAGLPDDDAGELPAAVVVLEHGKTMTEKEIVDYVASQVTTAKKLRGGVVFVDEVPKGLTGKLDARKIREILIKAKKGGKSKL

[10] = tested on: Wnt5a (protein binding on small-molecule microarray); experiment: small molecules binding Wnt5a protein – biophysical, small-molecule microarray, 635/667 nm fluorescence, primary screen (AID 1142); conditions: 635 nm fluorescence, higher = more signal;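 further: fluorescence read at 667 nm with signal to noise per printed feature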
[11] = ATP-based viability of Huh7 replicon cells – cell-based, CellTiter-Glo luminescence, basal, 48 h, cytotoxicity control for HCV replication inhibitor project, primary screen (AID 1143); conditions: higher = more signal, called active from +8 up or from −8 down;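 further: Huh7 hepatoma cells carrying a hepatitis C replication reporter with no stimulus; test concentration not given here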
[12] = Pseudomonas biofilm growth suppression – PAO1 strain, BacTiter-Glo luminescence, LB-PBS, primary screen (AID 1144); conditions: P. aeruginosa PAO1 biofilm, 12 h, higher = more signal
[13] = basal CRE-LacZ reporter activity in PC12 – cell-based, unstimulated, primary screen (AID 1145); conditions: no forskolin, luminescence, 4.5 h, higher = more signal, called active from +8 up or from −8 down
[14] = forskolin-driven CRE-LacZ activity in PC12 – cell-based, CRE-LacZ reporter, forskolin-stimulated, primary screen (AID 1146); conditions: luminescence, 4.5 h, higher = more signal, called active from +8 up or from −8 down;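 further: PC12 cells with 6xCRE LacZ reporter stimulated by forskolin 10 µM; beta-galactosidase reporter signal reflecting CREB driven transcription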
[15] = biological target: Streptavidin (Streptomyces avidinii) (UniProt P22629); experiment: compounds binding control protein streptavidin – biophysical, small-molecule microarray, 635/667 nm fluorescence, artefact control for SMM compound annotation, primary screen (AID 1147); conditions: higher = more signal;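 further: signal reflects streptavidin binding to arrayed compounds as a control protein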
Streptavidin (Streptomyces avidinii), sequence (P22629 whole entry, looked up): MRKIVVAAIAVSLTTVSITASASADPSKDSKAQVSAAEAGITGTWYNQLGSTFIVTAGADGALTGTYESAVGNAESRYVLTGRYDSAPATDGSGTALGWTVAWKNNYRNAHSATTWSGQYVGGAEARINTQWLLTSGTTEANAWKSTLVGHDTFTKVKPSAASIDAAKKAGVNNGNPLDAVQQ

[16] = probe aInhba binding on compound microarray – biochemical, small-molecule microarray, 635/667 nm fluorescence, primary screen (AID 1148); conditions: higher = more signal;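 further: score merges 667nm spot fluorescence with signal-to-noise for antibody binding to printed compounds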
Torsin-1A (Homo sapiens) [17] = biological target: Torsin-1A (Homo sapiens) (UniProt O14656); experiment: TOR1A wild-type binding on microarray – cell lysate, small-molecule microarray, lysate, 635/667 nm, primary screen (AID 1149); conditions: COS7 hTOR1A-WT lysate, 635 nm fluorescence, higher = more signal
Torsin-1A (Homo sapiens), sequence (O14656 whole entry, looked up): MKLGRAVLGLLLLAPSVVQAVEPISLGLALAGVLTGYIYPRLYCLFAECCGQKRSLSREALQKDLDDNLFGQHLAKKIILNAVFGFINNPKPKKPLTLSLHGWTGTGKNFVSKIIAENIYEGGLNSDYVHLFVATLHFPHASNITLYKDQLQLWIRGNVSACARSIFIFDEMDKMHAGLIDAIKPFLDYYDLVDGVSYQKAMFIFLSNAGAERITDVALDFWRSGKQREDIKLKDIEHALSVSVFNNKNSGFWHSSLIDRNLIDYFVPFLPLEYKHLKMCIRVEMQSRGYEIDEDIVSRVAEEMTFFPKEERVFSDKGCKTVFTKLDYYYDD

Torsin-1A (Homo sapiens) [18] = biological target: Torsin-1A (Homo sapiens) (UniProt O14656); experiment: torsin A mutant lysate binding on microarrays – cell lysate, small-molecule microarray, COS7 lysate, 635/667 nm fluorescence, primary screen (AID 1150); conditions: COS7 hTOR1A mutant lysate, 635 nm fluorescence, higher = more signal;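 further: score pools 667 nm emission and signal to noise measuring lysate protein binding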
[19] = tested on: Sonic hedgehog protein (Shh); experiment: Sonic hedgehog microarray binding compounds – biochemical, small-molecule microarray, 635/667 nm fluorescence, primary screen (AID 1151); conditions: 635 nm fluorescence, higher = more signal;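 further: Shh protein binding to compounds spotted on small-molecule microarray slides; score combines spot fluorescence intensity with signal-to-noise across triplicate slides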

Row | Structure (SMILES) | composite z-score [1] | composite z-score [2] | composite z-score [3] | composite z-score [4] | composite z-score [5] | composite z-score [6] | z-score [7] | composite z-score (Lefty1) | composite z-score [8] | z-score [9] | composite z-score [10] | z-score [11] | z-score [12] | z-score [13] | z-score [14] | composite z-score [15] | composite z-score [16] | composite z-score (Torsin-1A (Homo sapiens) [17]) | composite z-score (Torsin-1A (Homo sapiens) [18]) | composite z-score [19]
1 | CCOC(=O)C[C@H]1[C@H](OC(=O)Cc2ccc3c(c2)OCO3)[C@@H](NC(=O)Cc2ccc(OC)cc2)c2cc(OCCCO)ccc2N1C(=O)c1ccc2ccccc2n1 | 0.0036 | 0.383 | -0.345 | 0.172 | 0.147 | 0.211 | 2.69 | 0.168 | -0.119 | -1.7 (inactive) | -0.223 | -0.823 (inactive) | -0.687 (inactive) | 10.1 (active) | -1.24 (inactive) | 0.0739 | -0.0547 | 0.183 | 0.714 | 0.492
2 | C=C(/C(=C/C[C@H](OC(C)=O)c1cccc(OCCO)c1)c1cnc2ccccc2c1)C(C)C | -0.373 | 0.68 | 0.151 | -0.325 | 1.36 | 0.429 | 1.61 | 1.08 | 0.961 | -1.19 (inactive) | 0.217 | -0.262 (inactive) | 0.424 (inactive) | 5.97 (inactive) | -0.323 (inactive) | 0.653 | 0.124 | 0.04 | 0.491 | 2
3 | O=C(NCCCCCNC(=O)/C(Cc1ccccc1)=N/O)OCc1ccccc1 | 0.0971 | 0.0944 | 0.433 | 0.106 | 0.27 | 0.003 | 0.552 | 0.289 | -0.0398 | 0.209 (inactive) | -0.211 | -1.82 (inactive) | -1.37 (inactive) | 3.77 (inactive) | -1.44 (inactive) | 0.153 | -0.245 | 0.847 | -0.013 | -0.103
4 | COC(=O)[C@@]1(Cc2ccccc2)[C@@H]2C(=CC(=O)[C@H]2CC(=O)C(=O)N(C)C)CN1C(=O)c1ccccc1 | 2.15 | 1.25 | 0.745 | 0.0523 | 0.324 | -0.147 | -0.312 | -0.271 | 0.407 | -21 (active) | 0.117 | -2.86 (inactive) | 0.421 (inactive) | 0.0075 (inactive) | 0.087 (inactive) | -0.0043 | 0.308 | 0.2 | 0.239 | -0.2
5 | COc1cc(CO)cc(I)c1O[C@H]1C=C(C(=O)NCCO)C[C@@H](NCc2ccc(F)cc2)[C@@H]1O | -1 | 0.822 | -0.123 | 0.619 | 0.951 | 1.03 | 1.18 | 1.01 | 0.518 | -0.0701 (inactive) | 0.617 | -1.76 (inactive) | -0.613 (inactive) | 10 (active) | -1.05 (inactive) | -0.156 | -0.101 | 0.0626 | 0.0975 | 0.591
